Test results taken from PubChem BioAssay (NCATS).
Inconclusive results are not listed. Activity calls are given as the source filed them. The call rests on the fitted dose curve; in most records, active means well fitted inhibition curve with a large enough effect in the repeat runs; inconclusive means weak or mixed curves; inactive means flat fitted curve, though single readings scatter.

The molecules below were run against Cytochrome P450 2D6 (Homo sapiens) (UniProt P10635) (assay: Cytochrome P450 family 2 subfamily D member 6 (CYP2D6) small molecule antagonists: luciferase biochemical (cell-free) qHTS assay (AID 1645840; further: nearly all actives have a fitted effect of over 55% in size)). Settings: P450-Glo CYP2D6 enzyme, luciferin luminescence, 1 h; series mostly up to 57.4 µM; activity change, negative = inhibition: at the top concentration.
How it was run: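 P450-Glo CYP2D6 system: proluciferin substrate converted by enzyme to luciferin, read by luminescence proportional to activity. Enzyme-substrate mix with compound 10 min at room temperature, then NADPH regeneration 1 h before detection reagent.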
On the % scale 0 is the no-effect control and ±100 the full control effect; potency means the concentration at half of the fitted maximal effect.

Cytochrome P450 2D6 (Homo sapiens), sequence (P10635 whole entry, looked up): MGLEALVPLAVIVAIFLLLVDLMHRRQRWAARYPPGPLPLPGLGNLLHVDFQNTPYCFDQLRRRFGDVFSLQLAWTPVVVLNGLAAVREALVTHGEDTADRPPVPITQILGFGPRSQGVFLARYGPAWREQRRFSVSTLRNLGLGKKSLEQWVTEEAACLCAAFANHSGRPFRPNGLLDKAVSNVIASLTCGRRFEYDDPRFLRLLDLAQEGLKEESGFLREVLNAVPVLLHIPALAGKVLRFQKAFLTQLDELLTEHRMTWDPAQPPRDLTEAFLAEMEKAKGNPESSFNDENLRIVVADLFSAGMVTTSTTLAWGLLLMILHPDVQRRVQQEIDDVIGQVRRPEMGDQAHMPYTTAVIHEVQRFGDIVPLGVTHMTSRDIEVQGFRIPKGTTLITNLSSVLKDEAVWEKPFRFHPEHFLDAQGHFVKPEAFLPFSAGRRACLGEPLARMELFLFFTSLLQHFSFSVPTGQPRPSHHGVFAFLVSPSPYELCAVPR

Row | SMILES | Potency | activity change, negative = inhibition
1 | CN[C@H]1CC[C@@H](c2ccc(Cl)c(Cl)c2)c2ccccc21 | 2.19 µM (active) | –
2 | COc1nc2ccc(Br)cc2cc1[C@@H](c1ccccc1)[C@@](O)(CCN(C)C)c1cccc2ccccc12 | 7.56 µM (active) | –
3 | N#Cc1ccc(Nc2nc(-c3ccc(O)cc3O)cs2)cc1C(F)(F)F | 5.35 µM (active) | –
4 | CCC1C(=O)N(C)c2cnc(Nc3ccc(C(=O)NC4CCN(C)CC4)cc3OC)nc2N1C1CCCC1 (centres undefined) | – | -18.6% (inactive)
